Targets with a hit are over-represented here; the source holds about 8,800 in all. About 0.5% of all pairs of compound and target were hits. A number with no mark means an inactive call.
Tests used:
Assay in all cases: log2 fold change, soluble protein after heating vs DMSO (PISA); higher = thermal stabilisation; K562 lysate, 10 uM; active = over 0.2 and 3.5 SD of the protein, either way, in both replicates (recomputed)
[1] = compound: C#Cc1cccc(Nc2ncnc3cc(OCCOC)c(OCCOC)cc23)c1 [erlotinib]
Outline: (§1)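 Log-two fold change in thermal stability relative to solvent controls is reported from duplicates. For each sample, crude K562 extract from dounce-homogenised pellets in PBS pH 7.4 with 1 mM MgCl2, at 1 mg/mL protein, was treated with 10 μM compound for 30 min. Aliquots heated for 3 min across 48°C-58°C were pooled, brought to 0.5% NP-40 at 4°C and cleared at 21,000xg for 90 min. The supernatant was quantified by TMTpro 16plex LC-MS/MS with channel sums equalised.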

[2] = compound: C/C(=N\NC(=O)C1=CC(=CC=C1)S(=O)(=O)N2CCOCC2)/C3=C(C=CC(=C3)Cl)O
Outline: as §1

[3] = compound: C1=CC(=CC=C1C2=NC3=C(N2)C=C(C=C3)C(=O)N)OC4=CC=C(C=C4)Cl
Outline: as §1

[4] = compound: C1=CC2=C(C=CC(=C2)/C=C\3/C(=O)NC(=NCC4=CC=CS4)S3)N=C1
Outline: as §1

[5] = compound: C1=CC2=NC=CN=C2C=C1/C=C/3\C(=O)NC(=O)S3
Outline: as §1

[6] = compound: C1=CC=C(C=C1)C2=NC(=C(N2)C3=CC=NC=C3)C4=CC(=C(C=C4)Cl)O
Outline: as §1

[7] = compound: C1=CC=C2C(=C1)C3=NNC4=CC=CC(=C43)C2=O
Outline: as §1

[8] = compound: C1CCN(C1)C(=O)NC2=CC=CC(=C2)NC3=NC=C(C(=N3)NCCC4=CN=CN4)Br
Outline: as §1

[9] = compound: C1CN(CCC1(CC2=CC=C(C=C2)Cl)N)C3=NC=NC4=C3C=CN4
Outline: as §1

[10] = compound: C1COCCN1CCN2C3=CC=CC=C3N=C2NC(=O)C4=CC(=CC=C4)[N+](=O)[O-] [IRAK-1-4 Inhibitor I]
Outline: as §1

[11] = compound: C=CC(=O)N1CCC[C@@H](n2nc(-c3ccc(Oc4ccccc4)cc3)c3c(N)ncnc32)C1 [ibrutinib]
Outline: as §1

[12] = compound: CC(=O)c1cnc2ccc(-c3cc(Cl)c(O)c(Cl)c3)nc2c1N[C@H]1CC[C@H](CN(C)C)CC1
Outline: as §1

[13] = compound: CC(C)(C)Cn1c(N)nc2ccc(-c3[nH]c(C(C)(C)C)nc3-c3ccc(F)cc3)nc21 [ralimetinib]
Outline: as §1

[14] = compound: CC(C)(O)CC(=O)NCCn1ccc2ncnc(Nc3ccc(Oc4cccc(C(F)(F)F)c4)c(Cl)c3)c21
Outline: as §1

[15] = compound: CC(C)C1=C2N=C(C=C(N2N=C1)NCC3=CC=CC=C3)NCCCCCCN
Outline: as §1

[16] = compound: CC1=C(C(CC(=O)N1)C2=CC=C(C=C2)C(F)(F)F)C(=O)NC3=C(C=C4C(=C3)C=NN4)F
Outline: as §1

[17] = compound: CC1=C(C2=C(C=C1)C(=O)C3=CC=CC=C3N2CCCN)C
Outline: as §1

[18] = compound: CC1=C(C=C(C=C1)NC(=O)C2=CC(=CC=C2)C(C)(C)C#N)NC3=CC4=C(C=C3)N=CN(C4=O)C
Outline: as §1

[19] = compound: CC1=C(C=C(C=C1)NC(=O)C2=CC(=CC=C2)N(C)C)NC(=O)C3=CC=C(C=C3)O
Outline: as §1

[20] = compound: CC1=CC=C(C=C1)SC2=C3C=C(SC3=CN=C2)C(=O)N
Outline: as §1

Chain of UniProt Q15628 (Q15628 whole entry, looked up): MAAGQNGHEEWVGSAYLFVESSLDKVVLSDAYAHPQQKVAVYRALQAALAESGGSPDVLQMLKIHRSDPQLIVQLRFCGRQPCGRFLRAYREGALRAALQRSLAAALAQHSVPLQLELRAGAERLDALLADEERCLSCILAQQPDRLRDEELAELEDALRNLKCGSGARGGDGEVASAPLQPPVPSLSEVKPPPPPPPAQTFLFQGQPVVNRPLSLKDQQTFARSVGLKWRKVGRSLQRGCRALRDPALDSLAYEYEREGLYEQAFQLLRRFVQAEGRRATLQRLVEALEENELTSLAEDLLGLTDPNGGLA
Chain of UniProt Q8N0Z6 (Q8N0Z6 whole entry, looked up): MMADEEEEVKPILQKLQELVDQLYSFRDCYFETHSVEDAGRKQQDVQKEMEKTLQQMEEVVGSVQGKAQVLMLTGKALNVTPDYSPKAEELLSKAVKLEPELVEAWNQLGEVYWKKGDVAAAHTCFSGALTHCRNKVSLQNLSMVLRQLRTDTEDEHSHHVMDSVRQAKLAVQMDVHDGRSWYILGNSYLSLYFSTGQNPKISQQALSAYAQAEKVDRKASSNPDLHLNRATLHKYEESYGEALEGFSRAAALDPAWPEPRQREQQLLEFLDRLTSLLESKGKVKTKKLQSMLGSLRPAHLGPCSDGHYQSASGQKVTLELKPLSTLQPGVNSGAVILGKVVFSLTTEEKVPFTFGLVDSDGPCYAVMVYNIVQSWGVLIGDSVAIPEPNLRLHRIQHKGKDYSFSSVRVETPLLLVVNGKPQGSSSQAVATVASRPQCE
Chain of UniProt Q5JUR7 (Q5JUR7 whole entry, looked up): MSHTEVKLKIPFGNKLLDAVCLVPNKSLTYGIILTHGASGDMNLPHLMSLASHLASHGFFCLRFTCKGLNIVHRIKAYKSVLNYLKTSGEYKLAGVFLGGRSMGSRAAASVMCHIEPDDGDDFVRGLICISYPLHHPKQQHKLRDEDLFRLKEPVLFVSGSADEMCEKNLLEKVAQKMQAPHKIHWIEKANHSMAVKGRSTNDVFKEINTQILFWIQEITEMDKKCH
Chain of UniProt Q12788 (Q12788 whole entry, looked up): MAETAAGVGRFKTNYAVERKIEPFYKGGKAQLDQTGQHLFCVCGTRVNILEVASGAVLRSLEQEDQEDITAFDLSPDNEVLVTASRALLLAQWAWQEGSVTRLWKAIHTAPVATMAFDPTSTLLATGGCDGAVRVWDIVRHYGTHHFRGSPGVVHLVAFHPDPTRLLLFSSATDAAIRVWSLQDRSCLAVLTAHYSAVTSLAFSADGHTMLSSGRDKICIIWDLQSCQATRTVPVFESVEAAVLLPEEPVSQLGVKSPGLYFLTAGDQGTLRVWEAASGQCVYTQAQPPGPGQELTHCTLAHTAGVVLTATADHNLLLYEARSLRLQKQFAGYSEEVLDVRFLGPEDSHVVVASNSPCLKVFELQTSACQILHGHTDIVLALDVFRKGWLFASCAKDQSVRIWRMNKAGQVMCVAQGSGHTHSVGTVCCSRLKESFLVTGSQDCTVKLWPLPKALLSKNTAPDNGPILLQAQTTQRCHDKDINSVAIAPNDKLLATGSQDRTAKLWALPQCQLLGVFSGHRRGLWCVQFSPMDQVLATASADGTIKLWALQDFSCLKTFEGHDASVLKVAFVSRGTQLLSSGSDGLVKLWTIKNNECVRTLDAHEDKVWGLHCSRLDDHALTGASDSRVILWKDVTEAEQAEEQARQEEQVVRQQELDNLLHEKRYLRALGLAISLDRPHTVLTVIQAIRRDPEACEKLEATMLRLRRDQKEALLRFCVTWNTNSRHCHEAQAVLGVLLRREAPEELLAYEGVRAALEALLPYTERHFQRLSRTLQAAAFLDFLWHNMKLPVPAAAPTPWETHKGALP
Chain of UniProt Q8NG68 (Q8NG68 whole entry, looked up): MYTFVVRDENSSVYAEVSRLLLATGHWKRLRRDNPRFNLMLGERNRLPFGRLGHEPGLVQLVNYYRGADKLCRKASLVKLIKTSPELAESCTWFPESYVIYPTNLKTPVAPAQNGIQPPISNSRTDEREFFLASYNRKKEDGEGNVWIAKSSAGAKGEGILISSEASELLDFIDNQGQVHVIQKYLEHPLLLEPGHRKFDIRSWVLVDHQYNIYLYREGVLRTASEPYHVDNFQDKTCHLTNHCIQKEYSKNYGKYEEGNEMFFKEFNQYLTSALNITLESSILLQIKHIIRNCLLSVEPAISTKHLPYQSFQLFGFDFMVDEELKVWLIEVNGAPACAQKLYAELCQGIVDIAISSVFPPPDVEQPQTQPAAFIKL
Chain of UniProt Q96Q05 (Q96Q05 whole entry, looked up): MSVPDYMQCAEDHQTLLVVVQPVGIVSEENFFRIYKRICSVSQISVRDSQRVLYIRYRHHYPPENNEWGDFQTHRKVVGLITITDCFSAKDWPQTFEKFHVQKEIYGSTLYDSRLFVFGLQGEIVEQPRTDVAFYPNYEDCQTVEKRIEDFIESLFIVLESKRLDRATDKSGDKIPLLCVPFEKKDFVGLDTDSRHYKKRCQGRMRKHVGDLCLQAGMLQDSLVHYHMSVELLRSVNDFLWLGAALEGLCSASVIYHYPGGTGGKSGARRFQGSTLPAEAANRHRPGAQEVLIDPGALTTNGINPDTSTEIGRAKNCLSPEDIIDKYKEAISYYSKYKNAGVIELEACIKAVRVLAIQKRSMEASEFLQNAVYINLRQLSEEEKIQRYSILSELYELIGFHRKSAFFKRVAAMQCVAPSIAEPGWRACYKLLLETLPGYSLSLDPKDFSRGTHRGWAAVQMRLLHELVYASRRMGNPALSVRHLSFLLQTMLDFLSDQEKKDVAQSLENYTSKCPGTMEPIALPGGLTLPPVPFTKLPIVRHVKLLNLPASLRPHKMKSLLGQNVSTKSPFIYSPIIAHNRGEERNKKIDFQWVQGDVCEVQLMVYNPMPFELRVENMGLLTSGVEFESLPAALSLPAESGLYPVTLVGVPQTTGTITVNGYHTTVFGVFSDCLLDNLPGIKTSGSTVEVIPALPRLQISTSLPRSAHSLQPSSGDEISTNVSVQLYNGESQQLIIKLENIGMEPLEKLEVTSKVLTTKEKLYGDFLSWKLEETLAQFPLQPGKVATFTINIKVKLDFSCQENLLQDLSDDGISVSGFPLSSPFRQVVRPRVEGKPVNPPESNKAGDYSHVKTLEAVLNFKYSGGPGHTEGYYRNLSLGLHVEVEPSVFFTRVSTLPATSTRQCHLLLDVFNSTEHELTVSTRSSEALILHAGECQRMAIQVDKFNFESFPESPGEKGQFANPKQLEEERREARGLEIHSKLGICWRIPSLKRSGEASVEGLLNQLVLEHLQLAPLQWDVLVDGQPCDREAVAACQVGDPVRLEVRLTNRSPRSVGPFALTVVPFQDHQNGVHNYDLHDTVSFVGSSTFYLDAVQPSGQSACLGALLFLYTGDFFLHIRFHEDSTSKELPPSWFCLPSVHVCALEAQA
Chain of UniProt Q8IWV7 (Q8IWV7 whole entry, looked up): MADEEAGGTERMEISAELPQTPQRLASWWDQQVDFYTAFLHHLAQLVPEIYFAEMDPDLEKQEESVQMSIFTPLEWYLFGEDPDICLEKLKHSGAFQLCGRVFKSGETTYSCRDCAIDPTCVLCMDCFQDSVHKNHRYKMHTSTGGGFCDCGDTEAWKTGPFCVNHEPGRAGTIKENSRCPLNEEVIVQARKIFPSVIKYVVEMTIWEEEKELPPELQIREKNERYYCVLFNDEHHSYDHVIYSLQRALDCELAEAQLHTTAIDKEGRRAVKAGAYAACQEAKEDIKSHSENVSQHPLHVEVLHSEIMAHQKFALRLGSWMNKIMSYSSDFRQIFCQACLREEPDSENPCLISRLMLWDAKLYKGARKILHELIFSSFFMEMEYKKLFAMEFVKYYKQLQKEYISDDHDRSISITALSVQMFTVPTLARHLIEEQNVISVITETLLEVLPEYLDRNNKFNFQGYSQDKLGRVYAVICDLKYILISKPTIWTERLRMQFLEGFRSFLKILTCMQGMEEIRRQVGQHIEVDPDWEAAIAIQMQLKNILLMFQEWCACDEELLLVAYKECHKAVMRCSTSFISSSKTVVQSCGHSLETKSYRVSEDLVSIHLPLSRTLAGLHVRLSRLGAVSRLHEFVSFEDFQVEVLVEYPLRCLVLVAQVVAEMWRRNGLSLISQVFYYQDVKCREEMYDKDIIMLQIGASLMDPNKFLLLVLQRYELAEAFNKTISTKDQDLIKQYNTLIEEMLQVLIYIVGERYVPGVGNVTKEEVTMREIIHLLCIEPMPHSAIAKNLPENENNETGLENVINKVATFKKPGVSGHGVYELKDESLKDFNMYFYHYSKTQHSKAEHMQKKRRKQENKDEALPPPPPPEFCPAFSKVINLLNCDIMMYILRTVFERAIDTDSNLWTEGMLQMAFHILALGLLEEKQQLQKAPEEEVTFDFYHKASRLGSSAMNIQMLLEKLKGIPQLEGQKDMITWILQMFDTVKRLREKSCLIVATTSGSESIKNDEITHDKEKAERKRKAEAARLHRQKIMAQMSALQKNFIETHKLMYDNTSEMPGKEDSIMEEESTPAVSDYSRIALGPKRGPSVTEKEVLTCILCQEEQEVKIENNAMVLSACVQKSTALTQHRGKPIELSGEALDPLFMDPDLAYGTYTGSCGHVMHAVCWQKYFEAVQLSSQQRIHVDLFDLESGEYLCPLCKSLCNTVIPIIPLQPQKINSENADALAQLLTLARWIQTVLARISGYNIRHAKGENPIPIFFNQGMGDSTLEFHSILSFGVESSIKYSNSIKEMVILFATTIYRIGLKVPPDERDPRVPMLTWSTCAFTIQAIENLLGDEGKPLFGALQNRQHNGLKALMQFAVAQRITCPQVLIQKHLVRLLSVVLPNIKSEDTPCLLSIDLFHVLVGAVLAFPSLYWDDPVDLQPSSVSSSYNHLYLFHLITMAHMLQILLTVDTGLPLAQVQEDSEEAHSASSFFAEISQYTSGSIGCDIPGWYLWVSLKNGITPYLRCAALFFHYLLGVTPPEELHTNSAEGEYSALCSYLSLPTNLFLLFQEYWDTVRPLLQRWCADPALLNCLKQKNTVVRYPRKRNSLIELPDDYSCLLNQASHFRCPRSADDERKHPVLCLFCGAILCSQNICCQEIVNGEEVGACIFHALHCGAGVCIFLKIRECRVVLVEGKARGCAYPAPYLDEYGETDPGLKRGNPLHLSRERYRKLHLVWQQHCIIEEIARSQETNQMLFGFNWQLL

Target | log2 fold change [1] | log2 fold change [2] | log2 fold change [3] | log2 fold change [4] | log2 fold change [5] | log2 fold change [6] | log2 fold change [7] | log2 fold change [8] | log2 fold change [9] | log2 fold change [10] | log2 fold change [11] | log2 fold change [12] | log2 fold change [13] | log2 fold change [14] | log2 fold change [15] | log2 fold change [16] | log2 fold change [17] | log2 fold change [18] | log2 fold change [19] | log2 fold change [20]
TTL (UniProt Q8NG68) | 0.056 | 0.01 | 0 | 0.019 | -0.001 | -0.027 | 0.097 | 0.006 | -0.074 | 0.019 | 0.014 | 0.101 | -0.029 | 0.037 | 0.018 | 0.016 | -0.065 | 0.063 | 0.063 | -0.074
TMEM87B (UniProt Q96K49) | -0.016 | 0.103 | 0.093 | -0.003 | 0.117 | 0.03 | -0.019 | 0.006 | -0.008 | -0.045 | -0.076 | -0.017 | -0.003 | -0.001 | -0.047 | -0.011 | -0.01 | -0.012 | 0.028 | -0.012
TBL3 (UniProt Q12788) | 0.082 | -0.001 | -0.071 | 0.037 | 0.012 | 0.017 | 0.043 | 0.074 | -0.016 | 0.01 | -0.006 | -0.016 | 0.027 | 0.001 | 0.026 | 0.013 | -0.017 | 0.027 | 0.046 | 0.008
UBE4A isoform 2 (UniProt Q14139) | 0.031 | 0.091 | 0.023 | 0.013 | -0.023 | -0.021 | -0.082 | -0.028 | 0.035 | 0.004 | -0.025 | 0.018 | 0.038 | -0.038 | -0.023 | 0.03 | 0.019 | -0.009 | 0.034 | -0.009
UBR1 (UniProt Q8IWV7) | 0.01 | 0.058 | -0.055 | -0.002 | 0.026 | 0.015 | -0.016 | -0.047 | 0.008 | 0.002 | 0.007 | 0.005 | 0.015 | -0.044 | -0.014 | -0.011 | 0.004 | -0.004 | -0.03 | -0.008
TMEM199 (UniProt Q8N511) | 0.002 | -0.03 | -0.034 | 0.032 | 0.018 | -0.013 | -0.087 | -0.065 | 0.027 | -0.033 | 0.067 | 0.001 | -0.001 | -0.078 | -0.003 | 0.001 | -0.275 (active) | -0.043 | -0.016 | 0.009
TUBA4A (UniProt P68366) | 0.074 | 0.019 | -0.017 | -0.034 | -0.01 | -0.036 | -0.017 | 0 | 0.036 | 0.032 | -0.012 | 0.023 | 0.012 | 0.017 | 0.023 | -0.031 | -0.013 | 0.017 | -0.017 | 0.012
TRADD (UniProt Q15628) | 0.053 | 0.258 (active) | 0.03 | -0.224 | 0.009 | -0.013 | 0.251 | 0.029 | 0.076 | 0.033 | 0.013 | 0.017 | -0.005 | -0.012 | -0.018 | -0.015 | -0.001 | 0.017 | 0.021 | 0.019
UBAP2 (UniProt Q5T6F2) | -0.02 | -0.02 | 0.032 | 0.01 | 0.022 | -0.159 | 0.016 | -0.009 | 0.001 | 0.016 | 0.014 | 0.009 | -0.044 | -0.067 | 0.008 | 0.03 | 0.006 | -0.474 (active) | -0.026 | -0.019
TTMP isoform 3 (UniProt Q5BVD1) | 0.121 | -0.173 | -0.023 | -0.106 | -0.026 | -0.026 | -0.08 | -0.05 | 0.086 | 0.193 | 0.09 | 0 | -0.034 | -0.22 | -0.038 | -0.091 | -0.02 | 0.296 | -0.004 | -0.099
TRAPPC9 isoform 2 (UniProt Q96Q05) | 0.033 | 0.113 | -0.01 | 0.006 | -0.04 | -0.012 | -0.005 | 0.027 | 0.034 | 0.027 | 0.003 | 0.019 | 0.055 | -0.025 | -0.003 | -0.043 | -0.023 | 0.02 | -0.016 | -0.001
TUBA3C (UniProt P0DPH7) | 0.03 | -0.605 | 0.039 | -0.029 | 0.023 | -0.023 | -0.01 | -0.011 | 0.036 | 0.037 | -0.009 | -0.007 | 0.041 | -0.045 | -0.047 | 0.002 | 0.029 | -0.021 | 0.038 | 0.001
TEX30 (UniProt Q5JUR7) | -0.012 | -0.106 | -0.112 | 0.03 | 0.046 | -0.009 | -0.065 | -0.034 | -0.007 | -0.031 | 0.17 | 0.003 | 0.047 | -0.053 | -0.045 | -0.033 | 0.016 | -0.027 | 0.019 | 0.019
TTC5 (UniProt Q8N0Z6) | -0.015 | -0.089 | -0.014 | -0.034 | 0.041 | 0.022 | 0.016 | 0.017 | 0.033 | -0.008 | 0.019 | 0.007 | 0.017 | 0.001 | 0.042 | -0.089 | -0.01 | 0.017 | 0.016 | -0.001
TRIM56 (UniProt Q9BRZ2) | 0.053 | -0.021 | 0.021 | -0.049 | 0.141 | -0.013 | 0.033 | 0.039 | 0.003 | 0.062 | 0.023 | 0.007 | 0.028 | 0.001 | -0.03 | 0 | 0.002 | -0.06 | 0.014 | 0.033
TMEM70 (UniProt Q9BUB7) | -0.018 | -0.003 | -0.106 | 0.03 | 0.038 | -0.073 | 0.011 | 0.006 | -0.028 | 0.086 | 0.001 | -0.026 | 0.012 | -0.063 | -0.002 | -0.01 | 0.01 | 0.103 | 0.058 | 0.003

Source: the supplement of paper PMC10849652
